# According to article PMC7819943, “Rice protein-binding microarrays: a tool to detect cis-acting elements near promoter regions in rice”:
# Whole data set: some 35,000 sequences, median “fluorescence intensity (a.u.)” near 10,000, cut for the highest 2% near 52,000. The full list was thinned out, with the highest values kept by preference.
# Target: T1, OsWOX13 (Oryza sativa, UniProt Q5QMM3 1-267)
# T1 sequence: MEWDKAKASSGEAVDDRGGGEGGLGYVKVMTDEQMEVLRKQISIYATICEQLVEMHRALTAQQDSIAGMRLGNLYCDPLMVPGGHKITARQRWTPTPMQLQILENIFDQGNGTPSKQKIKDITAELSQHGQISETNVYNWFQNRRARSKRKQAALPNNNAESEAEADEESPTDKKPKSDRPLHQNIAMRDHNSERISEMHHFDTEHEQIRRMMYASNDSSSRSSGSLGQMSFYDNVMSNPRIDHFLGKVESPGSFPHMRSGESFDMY
# Test: protein-binding microarray (RPBM); PBS, 2% BSA, 51.3 ng/ul salmon testes DNA, 50 uM zinc acetate, 200 nM TF, 25 C, 1 h; high values mean tight binding
# Settings: protein: recombinant; tags: N-terminal polyhistidine and DsRed monomer fusion (pET32a); label: CyDye5-dUTP incorporated in the synthesized complementary strand; 3' TTTTT single-stranded linker to array surface; dsDNA, one strand shown
# How it was run: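 Transcription factors, each fused N-terminally to a polyhistidine tag and DsRed, were expressed in E. coli BL21-CodonPlus and purified on Ni–NTA. A custom Agilent array was made double-stranded by primer extension with Cy5-dUTP and blocked with 2% BSA. It was incubated with 200 nM protein in PBS, 2% BSA, salmon testes DNA and 50 µM zinc acetate at 25 °C for 1 h, then washed. The binding signal is per-feature fluorescence intensity (arbitrary units) read on an Axon 4000B scanner.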
row,Sequence,binding signal
1,TCTGATTGACGGTGTTTGCAAGCAGAGTTCCTCTTCTTGGCGGAGTCACCTAGTGCAG,61500 fluorescence intensity (a.u.)
2,ATATATATATATATATATATATATATATTATCGCTAATAACGGAGTCACCTAGTGCAG,31200 fluorescence intensity (a.u.)
3,GAGCGATTATAAAATTAATTGCTCCGCGGCTTAAGCCGAGCGGAGTCACCTAGTGCAG,5680 fluorescence intensity (a.u.)
4,ACTAGCTAACTAAATTTGAAAGAGACTAGCTAGCTGCTTGCGGAGTCACCTAGTGCAG,6300 fluorescence intensity (a.u.)
5,ATAAAGACTGTTCAATCATGATGAAGCTTTACGTAAGCGGCGGAGTCACCTAGTGCAG,34900 fluorescence intensity (a.u.)
6,AATATCCCATGATTGACTAGCTAGATGAATCCATATGGGTCGGAGTCACCTAGTGCAG,36500 fluorescence intensity (a.u.)
7,AGGAATCGGAATTGATTTCATGCACTGATCGATCCATCCACGGAGTCACCTAGTGCAG,7970 fluorescence intensity (a.u.)
8,CTCCAATTCATCTATAATCAATCTAATAGCCAATTCATACCGGAGTCACCTAGTGCAG,5900 fluorescence intensity (a.u.)
9,CAAAATTTGAAGTTTGATTGAAATTGGTACGATGTGATGGCGGAGTCACCTAGTGCAG,62400 fluorescence intensity (a.u.)
10,AGCGCAACTAATTAAACTAGGCTTATCAGGCGACAGCGGCCGGAGTCACCTAGTGCAG,4920 fluorescence intensity (a.u.)
11,TAGCTGATTATTACAGATGTTGGAGGATGAATAATTGTGACGGAGTCACCTAGTGCAG,13500 fluorescence intensity (a.u.)
12,GATCAATCATTTGCTGAGCTCGTGAATTCTGTCTGGTTCACGGAGTCACCTAGTGCAG,24300 fluorescence intensity (a.u.)
13,GTTAATGATTAATTAGAGCATTTGTTGTCTCAACTATTGTCGGAGTCACCTAGTGCAG,58600 fluorescence intensity (a.u.)
14,GAATACTGACAGTAAAGATGATTGCAGAATTAGCTCATAGCGGAGTCACCTAGTGCAG,19400 fluorescence intensity (a.u.)
15,TCTAATGATAAATCATTTATCACTAATTGTAAGAGTGGTACGGAGTCACCTAGTGCAG,53400 fluorescence intensity (a.u.)
16,TAAAATTATCAAAATATTATATTATACACATAAGATTGTACGGAGTCACCTAGTGCAG,5140 fluorescence intensity (a.u.)
17,ACTCCTGACTTGATTGGCAGTGAGTTGCTCATCTGCCTAGCGGAGTCACCTAGTGCAG,40300 fluorescence intensity (a.u.)
18,CTTGTATGTTTGTGGATTGATATATTATATATTGATATATCGGAGTCACCTAGTGCAG,6720 fluorescence intensity (a.u.)
19,TTAAATAAATTACTTTTAAATTAATAAAATGTTTGAATATCGGAGTCACCTAGTGCAG,5500 fluorescence intensity (a.u.)
20,AGTAAAATGATTTGTAGTGTTAATAATAAAGAATAAATTACGGAGTCACCTAGTGCAG,10000 fluorescence intensity (a.u.)
21,GTACATTTTAATGATTATATTATGATGATGAAAATTGTATCGGAGTCACCTAGTGCAG,15300 fluorescence intensity (a.u.)

row,Sequence,binding signal
1,TGGAATGATGTGATGGAAAAGTTGAAAGTTTGTGTGTGTACGGAGTCACCTAGTGCAG,5390 fluorescence intensity (a.u.)
2,AGTTAATAACAAGAAATTATTCATTTAAATTTAGGGCAAACGGAGTCACCTAGTGCAG,9460 fluorescence intensity (a.u.)
3,GTGATGATTTATTTTCGAACTATCTAGCTATTTATCTAGACGGAGTCACCTAGTGCAG,9370 fluorescence intensity (a.u.)
4,TCCAATTGATTGCAAATCGATTCCTCACTCCTCTCTTATCCGGAGTCACCTAGTGCAG,57400 fluorescence intensity (a.u.)
5,TAGATAAATTACCCTAAAATCCTGTAAAACTTCTGCATTTCGGAGTCACCTAGTGCAG,3350 fluorescence intensity (a.u.)
6,TTGAGTCTAATTAGTCCATGATTAGCCATAAGTGCTACAGCGGAGTCACCTAGTGCAG,30600 fluorescence intensity (a.u.)
7,TTTGCCACTAATTAATCTACTAATGGCTTATGATAGTCATCGGAGTCACCTAGTGCAG,10700 fluorescence intensity (a.u.)
8,ACCCAGTAATTTCCAAATCTAAAGATAGGAGATTTTAGGACGGAGTCACCTAGTGCAG,6740 fluorescence intensity (a.u.)
9,ATAATGTCAAATTTCGTTCCATTGTGAAGAAATTTTGCCACGGAGTCACCTAGTGCAG,3410 fluorescence intensity (a.u.)
10,GATTAATTAGGCTCAATATATTCATCTCGCGAATTAGTCCCGGAGTCACCTAGTGCAG,33000 fluorescence intensity (a.u.)
11,CCTAATTACTCCATGATTTGATAATATGACGCTACAGTAACGGAGTCACCTAGTGCAG,25000 fluorescence intensity (a.u.)
12,ATTCTCTCTTTTGCTCGCTTTGTTCCCTTTTCTTTCTTTTCGGAGTCACCTAGTGCAG,3770 fluorescence intensity (a.u.)
13,AGTTATGTAATTGGATCATGAGTAGATATACATGTGTGCTCGGAGTCACCTAGTGCAG,29300 fluorescence intensity (a.u.)
14,AATTGATTTACAATACTTCCTCCGTTTCACAATATAAGTGCGGAGTCACCTAGTGCAG,24700 fluorescence intensity (a.u.)
15,ATCGTAGTGTAATTACACTGTAACTTATATGTAATTACACCGGAGTCACCTAGTGCAG,12100 fluorescence intensity (a.u.)
16,GCTCGATTGGATAATTCTTCTGCATAACTAGCCAGTGGAGCGGAGTCACCTAGTGCAG,26800 fluorescence intensity (a.u.)
17,CTGGAATGAGTGGTGGTTGATTGTTTAGTGTTTACTGTTCCGGAGTCACCTAGTGCAG,18500 fluorescence intensity (a.u.)
18,TTGATAGATTGATCGTTAGTGCTTTTGTCCAATTTGTTCACGGAGTCACCTAGTGCAG,64200 fluorescence intensity (a.u.)
19,TACATCACTAATCACGTTGCTTCGATGACACCTCCTTCTTCGGAGTCACCTAGTGCAG,7440 fluorescence intensity (a.u.)
20,ACATGTTTTATCAATTAGTAGTATGGGCATATTACTAGTGCGGAGTCACCTAGTGCAG,17800 fluorescence intensity (a.u.)
21,ACAATGATTGATTAATGTTTGATAGTAACAGCCATGAGAGCGGAGTCACCTAGTGCAG,58800 fluorescence intensity (a.u.)
